Screening results as filed in PubChem.
Most compounds without a hit are left out; they make up all but 10% or so of the library.
HP1b binding inh: HP1-beta chromodomain-methylated histone interaction inhibition | P83916 | Potency, µM (titrated, usually from 114 µM), for inactives: at the top dose activity change, negative = inhibition, actives largely listed as inhibitors | AlphaScreen HP1-beta / biotin-H3K9me3 peptide binding | 0.56% of 390,000 active | AID 540317; also: potency is read from the fitted curve at half-maximal effect; nearly all actives have a fitted effect of over 70% in size
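Compound inhibition of the preformed complex between 50 nM HP1-beta and 50 nM biotinylated H3K9me3 peptide was read by AlphaScreen. Buffer was PBS pH 7.4 with 0.01% Tween-20. Incubations ran 30 min at room temperature, with 10 ug/mL donor/acceptor beads.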
JMJD2A Tudor inh: inhibitors of human JMJD2A Tudor domain; 4.4% of 390,000 active; O75164; Potency, µM (doses to about 114 µM), inactives show top-dose activity change, negative = inhibition, actives largely listed as inhibitors; AlphaScreen JMJD2A-Tudor / H3K4me3 peptide binding; AID 504339; also: potency is read from the fitted curve at half-maximal effect; % is scaled to controls: 0 for no effect and ±100 for the full control effect; nearly all actives have a fitted effect of over 50% in size
CtBP-E1A blk: blocks the CtBP interaction with E1A; AlphaScreen GST-E1A/His-CtBP binding, 1536-well; active compounds read low; activity change, % (no concentration beside the values); 0.49% of 340,000 active; AID 651724; in the data active = activity change below about -65%; inconclusive = mostly about -30% to -63%; also: % is scaled to controls: 0 for no effect and ±100 for the full control effect
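In 5 uL wells, 23 nL compound meets equimolar GST-E1A and His-CtBP (5X stock 125 nM each) for 2 h, 37 °C. Beads (5X, 50 ug/mL) then 1 h, 37 °C, dark.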
BAZ2B inh: BAZ2B (human) inhibition | AlphaScreen BAZ2B-H3K14Ac peptide displacement | 4.4% of 360,000 active | Potency, µM (top dose mostly 114 µM), for inactives: at the top dose activity change, negative = inhibition, most hits filed as inhibitors | AID 504333 | Q9UIF8; also: potency is read from the fitted curve at half-maximal effect; % is scaled to controls: 0 for no effect and ±100 for the full control effect; nearly all actives have a fitted effect of over 60% in size
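AlphaScreen displacement: compounds (up to 110uM) incubated 30 min at room temperature with a preformed 50 nM BAZ2B/50 nM biotinylated H3K14Ac peptide complex in PBS pH 7.4 with Tween-20. Donor and acceptor beads at 10 ug/mL final added, 20 min light-protected before reading.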
Six1-Eya2 blk: Six1/Eya2 interaction inhibition | Q15475+O00167 | AlphaScreen GST-Six1/His-Eya2 binding, biochemical; active compounds read low | activity change, % (concentration not given with the values) | 0.56% of 360,000 active | AID 651725; in the data active = activity change below about -65%; inconclusive = mostly about -30% to -63%; also: % is scaled to controls: 0 for no effect and ±100 for the full control effect
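AlphaScreen luminescence read after one hour at 37 °C in darkness. Pin-transferred compounds met GST-Six1 and His-Eya2 protein (5X stock 250 nM/500 nM) plus glutathione donor and Ni-chelate acceptor beads (5X, 50 ug/mL).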
G9a block: blocks human histone lysine methyltransferase G9a | 8.8% of 350,000 active | G9a H3K9 monomethylation, AlphaScreen, 2 h | Potency, µM (series often up to 102 µM), inactives show top-dose activity, negative = inhibition, hits mostly inhibitors | Q96KQ7; also: potency is read from the fitted curve at half-maximal effect; % is scaled to controls: 0 for no effect and ±100 for the full control effect; nearly all actives have a fitted effect of over 75% in size
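Step 1: enzyme (final 20 nM) with compound, 15 min RT. Step 2: substrate peptide 500 nM and SAM 20 uM, 2 h RT. Step 3: anti-H3K9me1 antibody and AlphaScreen beads, 10 min, then plate read.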
* hit, by the source's call; ? = inconclusive; · = not tested or not shown; [ ] = dose if it differs, or a comment. Unless noted, calls follow the shape of the dose curve; as a rule, active = well fitted inhibition curve with a large enough effect; inconclusive = small, poorly fitted or top-dose-only effect; inactive = no such curve, though single readings can be large or run the other way.

SMILES	HP1b binding inh	JMJD2A Tudor inh	CtBP-E1A blk	BAZ2B inh	Six1-Eya2 blk	G9a block
COc1ccc(CNc2oc(-c3ccc(COc4ccc(Cl)cc4)o3)nc2C#N)cc1	10%	-33%	·	?	·	-33%[59 µM]
COc1ccc(N2CCN(c3ccc(N4C(=O)CC(C)C4=O)cc3[N+](=O)[O-])CC2)cc1 (centres undefined)	-29%	?	-13	?	2	40µM*
CCc1ccccc1NC(=O)Cc1c(C(=O)O)[nH]c2ccc(Cl)cc12	8%	-28%	·	-33%	·	-27%[59 µM]
CC(OCCN1CCCC1)(c1ccc(F)cc1)c1ccc(F)cc1	23%	89µM*	1	-3%	-4	8%[59 µM]
COc1ccc(CC(=O)Nc2nnc(-c3cccc([N+](=O)[O-])c3)s2)cc1	27%	-8%	3	6%	3	?
CCOC(=O)C1CCN(C(=O)CCc2nc3ccccc3[nH]2)CC1	16%	2%	5	-2%	11	-3%[59 µM]
CCn1c(=O)c2sccc2n2c(CCC(=O)Nc3ccc(OC)cc3OC)nnc12	38%	3%	·	0%	·	-1%[59 µM]
CC(C)(C)CNc1nc(C#N)nc(Nc2ccccc2)n1	·	-14%	·	·	·	·
O=C(c1cnc2c(c1)COc1ccccc1-2)c1ccccc1O	-5%	?	·	?	·	?
C(=NN=C1c2ccccc2-c2ccccc21)c1c[nH]c2ccccc12	?	22µM*	1	·	?	·
O=C(c1ccc([N+](=O)[O-])o1)N1CCN(c2nc3c(Cl)cccc3s2)CC1	-17%	?	-3	?	-6	35µM*
COC(=O)NNC(=O)c1ccccc1OC	70%	-1%[11.4 µM]	6	-2%	1	12%[59 µM]
Cc1ccc(N2CC(NC(=O)c3ccc4c(c3)OCO4)CC2=O)cc1 (centres undefined)	-5%	-14%	·	0%	·	10%[59 µM]
O=S(=O)(Nc1ccc2c(c1)OCO2)c1ccc(F)c(F)c1	29%	-19%	-3	5%	4	-13%[59 µM]
COc1ccc(Cl)cc1NC(=O)C(=O)NCc1ccc(Cl)cc1	22%	10%	·	9%	·	17%[59 µM]
O=C(COC(=O)CCN1C(=O)/C(=C\C=C\c2ccccc2)SC1=S)Nc1cc(F)ccc1F	?	40µM*	-12	20µM*	-21	?
CCOc1ccc(NCc2nnc(SCc3ccc(Cl)cc3)n2-c2ccccc2)cc1	?	22µM*	?	14µM*	?	25µM*
CCN(CC)CCNC(=O)c1nn(C)c2c1CS(=O)(=O)c1ccccc1-2	-16%	-18%	·	-2%	·	?
COc1cc(C2C(C#N)=C(N)Oc3c2c(-c2ccccc2)nn3-c2ccccc2)cc(OC)c1OC (centres undefined)	-2%	?	1	45µM*	-20	?
Cc1cc(-c2csc(N)n2)c(C)n1Cc1ccco1	5%	?	·	?	-15	18µM*
CCOCCCn1c(=O)c2ccccc2n2c(=S)[nH]nc12	-13%	4µM*	·	-24%	-2	10µM*
COc1ccc(OC)c(-c2cc(C(=O)N3CCN(c4ncccn4)CC3)c3ccccc3n2)c1	11%	-4%	?	3%	?	?
O=C(c1ccccc1Cl)N1c2ncnn2C2(CCCCC2)[C@@H]2CCCC[C@@H]21	19%	-11%	·	-36%	·	-19%[59 µM]
Cc1ccc(/C=C/C(=O)Nc2ccc([N+](=O)[O-])cc2)o1	14%	-8%	0	50µM*	0	28µM*
CCOC(=O)/C(=N\Nc1cccc(Cl)c1)Sc1nnc(-c2ccc(OC)cc2)n1C	25%	-15%	9	-9%	-5	8.9µM*
SMILES	HP1b binding inh	JMJD2A Tudor inh	CtBP-E1A blk	BAZ2B inh	Six1-Eya2 blk	G9a block
COc1ccc(Br)cc1[C@@H]1Nc2ccc(C(=O)O)cc2[C@@H]2C=CC[C@@H]21	-7%	-35%	·	?	·	?
CNC(=O)CSc1nnc(NC(=O)C2CC(=O)N(c3ccccc3OC)C2)s1 (centres undefined)	50%	-9%	2	-7%	2	10µM*
O=C(O)CC1CC(c2ccccc2)=NO1 (centres undefined)	·	·	·	·	·	-4%[59 µM]
Cc1ccc(Cn2c(=O)n(-c3ccc(C)c(C)c3)c(=O)c3c(C)c(C)sc32)cc1	22%	-4%	·	29%	·	16%[59 µM]
CC(=O)c1cccc(NS(=O)(=O)c2cc3c(cc2C)n(C)c(=O)c(=O)n3C)c1	33%	-4%	·	1%	·	-1%[59 µM]
COc1ccc(NC(=O)CCNS(=O)(=O)c2cccc3nsnc23)cc1Cl	-3%	-19%	·	-1%	·	-1%[59 µM]
c1ccc(N/N=C(\Cc2ncc[nH]2)c2ccccc2)cc1	?	-28%[57.1 µM]	9	?	-3	2.8µM*
COc1cccc(/C=N/NC(=O)C[n+]2ccccc2)c1O	39%	45µM*	-88*	18µM*	-87*	-3%[59 µM]
CCOC(=O)c1ccc(CN(Cc2ccc(F)cc2)S(=O)(=O)c2cc(C(=O)Nc3ccccc3CC)ccc2F)cc1	54%	-11%	·	1%	·	0%[59 µM]
O=C1NN(c2cccc(Br)c2)C(=O)/C1=C\c1ccccc1	0%	-33%	-8	-35%	-13	20µM*
Cc1cc(F)ccc1S(=O)(=O)Nc1cc2c(C(=O)O)c(C)oc2c2ccccc12	-11%	?	·	-18%	·	-40%[59 µM]
CCCCn1nnc(NC(=O)c2ccco2)n1	48%	-25%	4	-3%	27	11%[59 µM]
COC(=O)CCC(=O)NC(=S)Nc1sc(C)c(C)c1C(N)=O	1%	-25%	17	5%	-5	8.9µM*
Cc1ccc(NC2CCCN(C(=O)c3cn(C)c4ccccc34)C2)cc1C (centres undefined)	-14%	25µM*	-2	?	-16	?
O=C(COCc1cc(-c2cccs2)on1)NCc1ccccc1Cl	20%	-4%	·	6%	·	1%[59 µM]
O=C(Nc1ccccc1Oc1cccnc1)C1CCCN(C/C=C/c2ccccc2)C1 (centres undefined)	5%	-19%	-11	-12%	4	·
Cc1ccc(N2C(=O)CS(=O)(=O)C23C(=O)N(C)c2ccccc23)cc1F (centres undefined)	17%	-10%	·	6%[57.1 µM]	·	13µM*
CC(Oc1ccccc1)C(=O)Nc1cc(Cl)ccc1-n1cncn1 (centres undefined)	24%	-1%	8	-4%	0	45µM*
NS(=O)(=O)c1ccc(O)c(NC(=O)c2ccc([N+](=O)[O-])o2)c1	45µM*	50µM*	-7	-16%	0	?
COCCCNc1nc2c(S(=O)(=O)c3ccc(C)c(C)c3)nnn2c2ccc(Cl)cc12	46%	3%	·	-1%	·	7%[59 µM]
CN(C)CCCNc1ncnc2ccc(-c3ccc4c(c3)OCO4)cc12	·	-11%	·	·	·	·
COc1ccc(Br)cc1C(=O)NC(=S)Nc1ccc(CN2CCOCC2)cc1	-1%	?	?	25µM*	-22	-8%[0.0925 µM]
